The results in this text go back to PubChem BioAssay.

The source made the active and inactive calls.

The test system of test [1] is Plasmodium falciparum Sir2 (PF13_0152, Sir2A). Put plainly: pfSir2 binders on small-molecule microarrays, primary screen, biochemical, small-molecule microarray, 635 nm fluorescence (AID 1098).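 Further: score merges spot fluorescence intensity with its signal-to-noise ratio.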 The following applies: small-molecule microarray binding, fluorescence 635 nm; higher = more signal.
Test [2] in a line: small-molecule microarray binders of probe aDKK1, primary screen, biochemical, biotinylated probe, 635/667 nm fluorescence (AID 1099).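 Further: score merges 667nm spot fluorescence with signal to noise across triplicate slides.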 The following applies: higher = more signal.
The nature of test [3]: small-molecule microarray binders of probe aCHRDL2, primary screen, biochemical, biotinylated probe, 635/667 nm fluorescence (AID 1100). The following applies: higher = more signal.
Test [4] is described as follows: splicing luciferase reporter signal modulators, primary screen, spliceosome inhibition project, cell-based, HEK293, splice +/- reporter (AID 1101).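 Further: HEK293 cells carrying a splicing-competent luciferase reporter gene; test concentration not given here.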 The following applies: luminescence, 24 h, higher = more signal, called active from +8 up or from −8 down.
Test [5] addresses Fibroblast growth factor 10 (Homo sapiens) (UniProt O15520). Nature of the test: FGF10 binders on small-molecule microarrays, primary screen, biochemical, small-molecule microarray, 635 nm fluorescence (AID 1102). The following applies: FGF10 binding, fluorescence 635 nm, higher = more signal.
For test [6], the system named is glycogen synthase kinase-3 (GSK3A per assay name; protocol says GSK3B). Nature of the test: GSK3 binders on small-molecule microarrays, primary screen, biochemical, small-molecule microarray, 635 nm fluorescence, GSK3A (AID 1103). Further: the record names both GSK3A and GSK3B. The conditions noted are these: small-molecule microarray binding, fluorescence 635 nm; higher = more signal.
Test [7] addresses Epidermal growth factor receptor (Homo sapiens) (UniProt P00533). Put plainly: EGFR binders on small-molecule microarrays, primary screen, biochemical, small-molecule microarray, 635 nm fluorescence (AID 1104).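 Further: score merges 667 nm emission intensity with spot signal to noise over triplicate slides.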 The conditions noted are these: EGFR binding, higher = more signal.
Test [8] has as its target Follistatin-related protein 3 (Homo sapiens) (UniProt O95633). Nature of the test: FSTL3 binders on small-molecule microarrays, primary screen, biochemical, small-molecule microarray, 635 nm fluorescence (AID 1105).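 Further: score merges emission near 667 nm and signal to noise per printed spot across three slides.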 The following applies: FSTL3 binding, higher = more signal.
Test [9] concerns the target Dickkopf-related protein 1 (Homo sapiens) (UniProt O94907). Put plainly: DKK1 binders on small-molecule microarrays, primary screen, biochemical, small-molecule microarray, 635 nm fluorescence scan (AID 1106).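 Further: score merges emission near 667 nm with signal to noise over three replicate slides.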 The conditions noted are these: DKK1 binding, higher = more signal.
Test [10] relates to Inhibin beta A chain (activin A). Put plainly: INHBA (activin A) binders on microarrays, primary screen, biochemical, small-molecule microarray, 635 nm fluorescence scan (AID 1107).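 Further: mouse activin A protein probed at 4.33 µg/mL on printed slides; score merges bound-protein fluorescence near 667 nm with spot signal-to-noise.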 The following applies: small-molecule microarray binding, higher = more signal.
Test [11] has as its system Human papillomavirus type 1a protein E7 (residues 44-93). Put plainly: HPV1a E7 fragment binders on microarrays, primary screen, biochemical, small-molecule microarray, residues 44-93, 635 nm fluorescence (AID 1108).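 Further: E7 fragment applied at 1 µg/mL in TBST for 1 h at 4 C; score combines spot fluorescence with its signal to noise ratio.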 The conditions noted are these: small-molecule microarray binding, fluorescence 635 nm; higher = more signal.
Test [12] in a line: modulators of HCV replicon luciferase signal, primary screen, HCV replication inhibitor project, Huh7 cells, luciferase reporter (AID 1109).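 Further: huh7 hepatoma cells harbouring a luciferase neomycin HCV replicon reporter; luciferase luminescence as measure of HCV replicon replication; test concentration not given here.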 The conditions noted are these: 48 h, higher = more signal. For orientation: In antiviral work, replicon cells carry a viral genome segment that copies itself.
For test [13], the target named is Left-right determination factor 2 (Homo sapiens) (UniProt O00292). Nature of the test: LEFTY2 binders on small-molecule microarrays, primary screen, biochemical, small-molecule microarray, 635 nm fluorescence scan (AID 1110). The following applies: LEFTY2 binding, higher = more signal.
In test [14] the target is Calmodulin-1 (Homo sapiens) (UniProt P0DP23). Nature of the test: CALM1 binders on microarrays, EGTA buffer, profiling panel, biochemical, small-molecule microarray, Cy5-labelled CALM1 (AID 1111).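 Further: labelled calmodulin applied in Tris saline Tween buffer holding calcium plus EGTA and DTT.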 The conditions noted are these: Cy5-CALM1 binding fluorescence, higher = more signal.
Test [15] shares this target. Put plainly: calcium-bound CALM1 binders on microarrays, profiling panel, artefact control for SMM control-protein annotation, biochemical, small-molecule microarray, Cy5-labelled CALM1, plus calcium (AID 1112).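 Further: score merges spot fluorescence with signal to noise from triplicate slides.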 The following applies: Cy5-CALM1 binding fluorescence, higher = more signal.
The nature of test [16]: small-molecule microarray binders of probe aWnt5a, primary screen, biochemical, biotinylated probe, 635/667 nm fluorescence (AID 1113).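 Further: score merges 667 nm fluorescence intensity with signal-to-noise per printed feature.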 The conditions noted are these: higher = more signal.
Test [17] can be described thus: small-molecule microarray binders of probe aShh, primary screen, biochemical, biotinylated probe, 635/667 nm fluorescence (AID 1114).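 Further: probe is biotin-labelled aShh protein from a stem cell growth factor screen; measures binding of labelled protein to compounds printed on the slide; score merges feature fluorescence at 667 nm with signal-to-noise.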 The following applies: higher = more signal.
A short description of test [18]: small-molecule microarray binders of probe aNog, primary screen, biochemical, biotinylated probe, 635/667 nm fluorescence (AID 1115).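 Further: probe is biotinylated aNog protein used at 0.15 µg/mL for 1 h at 4 C; z-score combines 667 nm fluorescence of each spot with its signal to noise.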 The following applies: higher = more signal.
Test [19] has as its target Torsin-1A-interacting protein 1 (Homo sapiens) (UniProt Q5JTV8). Nature of the test: LAP1 binders from COS7 cell lysate, primary screen, small-molecule microarray, 635/667 nm fluorescence (AID 1116). The conditions noted are these: COS7-hLAP1 lysate binding, 635 nm fluorescence, higher = more signal.
Test [20] concerns the target Alpha-bungarotoxin (Bungarus multicinctus) (UniProt P60615). Nature of the test: alpha-bungarotoxin binders on microarray, profiling panel, artefact control for SMM control protein annotation, biochemical, small-molecule microarray, Alexa647 label, 635/667 nm fluorescence (AID 1117). The following applies: alpha-BTX-A647 binding fluorescence, higher = more signal.

Sequence of Fibroblast growth factor 10 (Homo sapiens) (O15520 whole entry, looked up): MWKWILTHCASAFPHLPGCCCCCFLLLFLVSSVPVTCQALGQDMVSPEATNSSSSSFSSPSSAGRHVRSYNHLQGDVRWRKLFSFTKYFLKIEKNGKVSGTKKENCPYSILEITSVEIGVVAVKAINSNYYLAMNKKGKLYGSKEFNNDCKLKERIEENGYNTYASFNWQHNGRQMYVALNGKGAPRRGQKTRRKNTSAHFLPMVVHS
Sequence of Epidermal growth factor receptor (Homo sapiens) (P00533 whole entry, looked up): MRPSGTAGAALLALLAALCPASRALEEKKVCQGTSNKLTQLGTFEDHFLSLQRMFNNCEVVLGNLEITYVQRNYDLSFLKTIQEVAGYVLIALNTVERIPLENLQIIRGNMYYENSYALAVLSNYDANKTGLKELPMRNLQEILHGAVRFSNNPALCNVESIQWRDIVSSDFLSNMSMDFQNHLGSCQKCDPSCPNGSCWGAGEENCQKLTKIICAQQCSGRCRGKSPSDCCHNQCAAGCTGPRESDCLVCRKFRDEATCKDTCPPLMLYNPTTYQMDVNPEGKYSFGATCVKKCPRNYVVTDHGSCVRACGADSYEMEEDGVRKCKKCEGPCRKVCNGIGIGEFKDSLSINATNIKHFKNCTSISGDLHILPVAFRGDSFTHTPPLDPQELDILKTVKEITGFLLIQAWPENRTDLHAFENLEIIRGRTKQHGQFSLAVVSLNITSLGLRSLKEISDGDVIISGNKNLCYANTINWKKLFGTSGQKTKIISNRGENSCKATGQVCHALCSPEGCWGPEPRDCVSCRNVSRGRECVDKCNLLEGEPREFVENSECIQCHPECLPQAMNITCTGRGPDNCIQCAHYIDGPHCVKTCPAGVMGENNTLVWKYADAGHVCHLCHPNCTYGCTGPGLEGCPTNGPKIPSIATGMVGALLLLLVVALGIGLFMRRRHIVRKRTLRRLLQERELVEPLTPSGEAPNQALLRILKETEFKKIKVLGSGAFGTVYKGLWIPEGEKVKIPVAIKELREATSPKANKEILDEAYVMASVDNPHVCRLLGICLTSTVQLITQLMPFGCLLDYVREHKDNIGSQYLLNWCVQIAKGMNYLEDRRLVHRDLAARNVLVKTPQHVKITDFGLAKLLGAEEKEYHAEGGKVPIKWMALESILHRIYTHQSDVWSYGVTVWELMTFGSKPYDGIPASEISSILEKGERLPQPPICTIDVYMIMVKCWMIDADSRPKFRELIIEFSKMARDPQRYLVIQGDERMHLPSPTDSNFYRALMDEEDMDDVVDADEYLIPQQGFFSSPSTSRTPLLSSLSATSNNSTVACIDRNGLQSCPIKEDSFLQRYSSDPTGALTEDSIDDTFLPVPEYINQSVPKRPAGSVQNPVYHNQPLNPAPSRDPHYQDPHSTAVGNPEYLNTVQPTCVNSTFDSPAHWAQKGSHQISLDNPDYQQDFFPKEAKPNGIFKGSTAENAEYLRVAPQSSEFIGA
Sequence of Follistatin-related protein 3 (Homo sapiens) (O95633 whole entry, looked up): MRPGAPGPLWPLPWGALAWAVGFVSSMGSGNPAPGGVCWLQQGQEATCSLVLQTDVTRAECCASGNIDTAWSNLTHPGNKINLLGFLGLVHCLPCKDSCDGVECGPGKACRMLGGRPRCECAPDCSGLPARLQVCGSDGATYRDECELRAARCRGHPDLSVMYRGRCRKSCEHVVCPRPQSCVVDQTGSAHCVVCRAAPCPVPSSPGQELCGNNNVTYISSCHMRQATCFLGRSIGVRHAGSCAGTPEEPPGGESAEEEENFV
Sequence of Alpha-bungarotoxin (Bungarus multicinctus) (P60615 whole entry, looked up): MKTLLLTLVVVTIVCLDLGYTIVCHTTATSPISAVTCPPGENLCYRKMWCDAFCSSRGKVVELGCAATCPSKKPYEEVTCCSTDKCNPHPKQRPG
Sequence of Left-right determination factor 2 (Homo sapiens) (O00292 whole entry, looked up): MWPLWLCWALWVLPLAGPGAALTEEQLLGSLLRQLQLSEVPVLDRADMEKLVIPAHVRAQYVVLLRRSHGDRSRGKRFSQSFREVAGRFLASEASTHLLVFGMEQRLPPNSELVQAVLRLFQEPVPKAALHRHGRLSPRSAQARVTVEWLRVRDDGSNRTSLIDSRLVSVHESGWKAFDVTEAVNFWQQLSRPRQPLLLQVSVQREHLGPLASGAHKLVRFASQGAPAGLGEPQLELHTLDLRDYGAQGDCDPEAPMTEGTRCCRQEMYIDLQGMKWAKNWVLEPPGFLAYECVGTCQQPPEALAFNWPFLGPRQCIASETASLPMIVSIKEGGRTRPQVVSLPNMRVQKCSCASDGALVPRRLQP
Sequence of Torsin-1A-interacting protein 1 (Homo sapiens) (Q5JTV8 whole entry, looked up): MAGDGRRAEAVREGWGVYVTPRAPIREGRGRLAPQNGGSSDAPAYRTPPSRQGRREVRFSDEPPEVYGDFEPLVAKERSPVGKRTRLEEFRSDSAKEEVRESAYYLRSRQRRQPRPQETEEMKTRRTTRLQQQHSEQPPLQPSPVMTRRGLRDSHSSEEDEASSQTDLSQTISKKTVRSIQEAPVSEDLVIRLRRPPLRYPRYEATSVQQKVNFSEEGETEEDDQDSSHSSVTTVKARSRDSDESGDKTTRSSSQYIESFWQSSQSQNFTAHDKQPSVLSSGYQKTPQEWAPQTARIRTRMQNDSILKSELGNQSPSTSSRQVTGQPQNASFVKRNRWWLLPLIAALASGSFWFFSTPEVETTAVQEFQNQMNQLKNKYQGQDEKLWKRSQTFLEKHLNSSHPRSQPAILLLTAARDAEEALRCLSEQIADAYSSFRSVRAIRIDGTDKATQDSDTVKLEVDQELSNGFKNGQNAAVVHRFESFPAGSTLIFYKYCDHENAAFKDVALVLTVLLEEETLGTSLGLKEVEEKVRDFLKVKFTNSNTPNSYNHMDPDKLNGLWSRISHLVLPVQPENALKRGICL
Sequence of Dickkopf-related protein 1 (Homo sapiens) (O94907 whole entry, looked up): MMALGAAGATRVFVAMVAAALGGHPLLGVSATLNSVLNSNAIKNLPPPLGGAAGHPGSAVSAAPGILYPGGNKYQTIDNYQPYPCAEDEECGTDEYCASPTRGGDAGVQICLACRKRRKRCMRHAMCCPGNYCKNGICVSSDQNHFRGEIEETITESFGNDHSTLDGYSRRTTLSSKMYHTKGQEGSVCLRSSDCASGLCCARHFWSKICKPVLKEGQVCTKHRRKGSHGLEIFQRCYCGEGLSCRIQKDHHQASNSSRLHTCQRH

Turning to `COC(=O)[C@@]1(Cc2ccc(OC)cc2)[C@H]2c3cc(C(=O)N4CCCC4)n(CCn4cc([N+](=O)[O-])nc4C)c3C[C@H]2CN1C(=O)c1ccccc1`, the composite z-score in test [1] came out at 1.2; in test [2] it was 2.46; in test [3], 1.33; in [5], 0.981; in [6], 0.456; in test [7], 0.661. Further, the composite z-score was determined as 0.354 in test [8]; 0.559 in test [9]; 1.13 in [10]; 0.0832 in [11]; 0.277 in test [13]; 2.72 in test [14]. In addition, the composite z-score in [15] is 1.21; in [16] it was 1.19; in [17], 2.51; in [18], 3.12; in test [19], 1.98; in [20], 0.299. The z-score in [4] was 0.167 (inactive); in test [12], -0.432.
With `CN(C)C(=O)[C@]1(Cc2ccccc2)N=C(c2ccc(OCCCO)cc2)O[C@@H]1c1ccccc1CN=[N+]=[N-]`, the composite z-score is 0.978 in test [1]; 0.143 in test [2]; 0.591 in test [3]; 1.23 in [5]; 1.33 in test [6]; 0.0699 in test [7]. Besides, the composite z-score in [8] was 0.741; in test [9], -0.124; in test [10], 0.406; in [11], 1.41; in test [13] it was -0.273; in test [14], 1.09. Besides, the composite z-score in test [15] was 0.781; in [16] it was 0.027; in [17] it was 0.116; in test [18], -0.294; in test [19] it was 1.62; in test [20] it was 1.15. For the same compound, the figures for the z-score in test [4] and in [12] were -0.741 (inactive) and -2.79, respectively.
In the case of `COc1cc(OC)c(C(O)C2C=CC3C(=O)N(c4ccccc4)C(=O)C3N2Nc2ccc(C(C)C)cc2)cc1Br` (stereo not given), the composite z-score in test [1] amounted to 0.891; in [2], 0.671; in test [3], 0.605; in test [5] it was 0.909; in [6] it was 1.3; in [7], 0.21. For the same compound, the composite z-score in [8] is 0.839; in test [9], 0.245; in [10], 0.735; in [11] it was 1.22; in test [13], 0.513; in [14], 1.34. Also, the composite z-score amounted to 0.382 in test [15]; 0.238 in test [16]; 0.158 in [17]; 1.68 in test [18]; 0.695 in test [19]; 1.92 in test [20]. Further, the z-score in test [4] is -0.603 (inactive); in [12] it was -0.533.
As for `COc1cc(CO)cc(I)c1O[C@H]1C=C(C(=O)NCCO)C[C@@H](NC2CCCCCC2)[C@@H]1O`, the composite z-score was 0.515 in [1]; -0.168 in test [2]; -0.675 in test [3]; 1.38 in test [5]; 1.16 in [6]; 0.44 in test [7]. Further, the composite z-score came out at 1.29 in [8]; 0.772 in test [9]; 0.0403 in test [10]; 1.15 in test [11]; 0.867 in test [13]; 0.475 in [14]. The composite z-score in [15] was -0.572; in [16], -0.129; in test [17], -0.0769; in [18] it was -0.0345; in test [19] it was 0.484; in [20] it was 0.0323. Besides, the figures for the z-score in test [4] and in test [12] were -0.51 (inactive) and -4.13, respectively.
Consider `C=C(CCCC)/C(=C/C[C@@H](OC(C)=O)c1ccc(CO)o1)c1cnc2ccccc2c1`, for which the composite z-score was 1.08 in [1]; -0.282 in test [2]; -0.428 in test [3]; 1.46 in [5]; 1.3 in [6]; 0.533 in [7]. Also, the composite z-score in test [8] was 1.4; in test [9], 0.768; in test [10] it was 1.05; in test [11], 1.42; in test [13], 0.735; in test [14], 0.626. Besides, the composite z-score in test [15] is -0.764; in test [16], -0.0704; in test [17], 0.147; in test [18], -0.0719; in test [19], 1.69; in test [20] it was 1.15. Further, the z-score in [4] is 0.179 (inactive); in test [12], -0.756.
